Results published in PubChem BioAssay AID624483 (NMMLSC, 2012).
Out of some 360,000 compounds screened, about 11,000 (3.1%) were called active. Roughly 2% stayed inconclusive and do not appear here. No stated cut-off is given here; in the data, active means fluorescence intensity above about 16000; inconclusive means no clear call, values can overlap the other calls; inactive means below that. The list comes from a sample in which actives are over-represented; it also holds similar structures and randomly drawn compounds.

Test: compound fluorescence in toxin protease inhibitor counterscreen, primary screen, artefact control for toxin protease inhibitor project, biochemical, multiplex microsphere, HTS (AID 624483)
Conditions: compound autofluorescence counterscreen, microsphere flow cytometry; stronger effect = higher value
For `COc1ccc(-n2c(SCC(=O)NCc3cccs3)nnc2-c2ccoc2C)cc1`, the fluorescence intensity was 3110 (inactive).
With `Cc1ccc(C(=O)Nc2ncccc2C)cc1S(=O)(=O)N1CCOCC1` the fluorescence intensity was 5280 (inactive).
With `O=C(O)C1CCCN1S(=O)(=O)c1ccc2c(c1)CCC2` (centres undefined) the fluorescence intensity was 7810 (inactive).
For `O=C(CSc1ccc(/C=N/NC(=O)c2cccc(F)c2)o1)Nc1ccccc1`, the fluorescence intensity was 8800 (inactive).
With `CCS(=O)(=O)Nc1ccc(C2=NN(C(C)=O)C(c3cccs3)C2)cc1` (centres undefined) the fluorescence intensity was 2400 (inactive).
In the case of `CCn1c(=O)cc(OCC(=O)NCCCN2CCN(c3cccc(Cl)c3)CC2)c2ccccc21`, the fluorescence intensity is reported as 20500 (active).
For `CC(=O)N1CCN(Cc2cc(=O)oc3cc(C)ccc23)CC1`, the fluorescence intensity was 5400 (inactive).
In the case of `CSc1nnc(-c2ccncc2)n1CCCN1CCCC1=O`, the fluorescence intensity is reported as 16700 (active).
With `CC1=CC(=NNS(=O)(=O)c2ccc([N+](=O)[O-])cc2)CC(C)(C)C1` the fluorescence intensity was 3700 (inactive).
In the case of `CCOc1ccc2[nH]c(=S)sc2c1`, the fluorescence intensity is reported as 5910 (inactive).
With `CCOC1=C2CN(S(=O)(=O)c3ccc(C)cc3)[C@H](c3cccs3)C[C@H]2[C@H]2C(=O)N(c3ccccc3)C(=O)[C@H]2C1` the fluorescence intensity was 6240 (inactive).
In the case of `CCCC(=O)N1CCC1(C)C(=O)NCc1ccc(SC)cc1` (centres undefined), the fluorescence intensity is reported as 4000 (inactive).
With `Cc1ccc(-c2noc(CSc3nnc(-c4cccs4)n3C)n2)cc1` the fluorescence intensity was 9700 (inactive).
In the case of `COc1cccc(C(O)c2nc(-c3ccc(C)c(C)c3)cs2)c1` (centres undefined), the fluorescence intensity is reported as 3830 (inactive).
In the case of `COC(=O)[C@H](CC(C)C)NC(=O)N1CCCCC1C` (some centres undefined), the fluorescence intensity is reported as 6670 (inactive).
With `CCCCNc1nc2c(c(=O)[nH]c(=O)n2C)n1CCOc1ccccc1` the fluorescence intensity was 20600 (active).
For `Cc1noc(C)c1COc1cccc(C(=O)Nc2cccnc2)c1`, the fluorescence intensity was 4200 (inactive).
In the case of `COc1ccc(C(=O)NC(=S)N2CCCCC2c2cccnc2)cc1OC` (centres undefined), the fluorescence intensity is reported as 4080 (inactive).
For `O=C1CCCN1CCCNc1ncnc2c1[nH]c1ccccc12`, the fluorescence intensity was 23000 (active).
In the case of `COC(=O)/C(NC(C)=O)=C(\C)c1ccc(Cl)cc1`, the fluorescence intensity is reported as 17300 (active).
With `O=C1c2cccnc2C(Nc2ccc(S(=O)(=O)N3CCCCCC3)cc2)N1Cc1ccccc1` (centres undefined) the fluorescence intensity was 21600 (active).
For `CC(C)C[C@H]1CN([C@@H](Cc2ccccc2)CN2CCC[C@@H]2CN2C(=O)C(=O)NC[C@@H]2Cc2ccc(O)cc2)C(=O)C(=O)N1CCc1ccccc1`, the fluorescence intensity was 5350 (inactive).
With `Clc1ccc(CSc2nnc3c(n2)[nH]c2ccccc23)cc1` the fluorescence intensity was 3690 (inactive).
In the case of `CCOC(=O)C1CCCN(C(=O)c2cccc3ccccc23)CC1` (centres undefined), the fluorescence intensity is reported as 3960 (inactive).
In the case of `COc1cccc2cc(C(=O)N3CCN(C(=O)c4ccccc4)CC3)c(=O)oc12`, the fluorescence intensity is reported as 2640 (inactive).
With `C#Cc1cc(N2CCN(C(=O)c3ccoc3)CC2)n2nc(-c3cccc(Cl)c3)cc2n1` the fluorescence intensity was 4220 (inactive).
For `Cc1c(C(=O)NCc2ccc(C#N)cc2)sc(=O)n1Cc1ccc(C(=O)N(C)C)cc1`, the fluorescence intensity was 4330 (inactive).
In the case of `O=C(NCc1csc(-c2cccs2)n1)C1CC1`, the fluorescence intensity is reported as 3880 (inactive).
With `CNC(=O)c1ccsc1NC(=O)c1ccc(S(=O)(=O)N2CCOCC2)cc1` the fluorescence intensity was 2470 (inactive).
In the case of `CC(C)CCn1c(CN(C)Cc2ccccc2)nc2c1c(=O)n(C)c(=O)n2C`, the fluorescence intensity is reported as 21400 (active).
With `Cc1noc(C)c1C(=O)NCCc1ccc(S(N)(=O)=O)cc1` the fluorescence intensity was 4000 (inactive).
With `COc1ccc(C(O)c2nc(-c3ccc(OC)nc3)cs2)cc1` (centres undefined) the fluorescence intensity was 3040 (inactive).
For `OC(c1nnc(-c2ccccc2)o1)c1cccs1` (centres undefined), the fluorescence intensity was 4160 (inactive).
With `COc1ccc(-c2ccc(Nc3ccc(S(=O)(=O)N4CCCC4)cc3)nn2)cc1OC` the fluorescence intensity was 22500 (active).
In the case of `CSc1nsc(SCC(=O)Nc2cc(C(=O)O)ccc2C)n1`, the fluorescence intensity is reported as 4170 (inactive).
In the case of `CCCCCCNC(=O)CSc1nccn1Cc1ccccc1`, the fluorescence intensity is reported as 9260 (inactive).
With `COc1ccc(-c2cc(-c3ccc(N)cc3)nc(N)c2C#N)cc1OC` the fluorescence intensity was 4760 (inactive).
With `CC(=O)N(CC(O)CO)c1c(I)c(C(=O)NCC(O)CO)c(I)c(C(=O)NCC(O)CO)c1I` (centres undefined) the fluorescence intensity was 5720 (inactive).
With `CC(C)Cn1cc(-c2cncc3nccn23)cn1` the fluorescence intensity was 4100 (inactive).
With `CCNC(=O)C1(C)CCCN(C(=O)c2c(C)noc2C)C1` (centres undefined) the fluorescence intensity was 2990 (inactive).
For `CC1(C)CC(=O)C=C(NCCCNC2CCCCC2)C1`, the fluorescence intensity was 16400 (active).
For `CCOC(=O)c1ccn(S(=O)(=O)c2ccc(C)cc2)c1-c1ccccc1`, the fluorescence intensity was 5920 (inactive).
In the case of `O=C(NCc1ccccc1Cl)c1csc([C@@H]2O[C@H](CO)[C@@H](O)[C@H]2O)n1`, the fluorescence intensity is reported as 3690 (inactive).
With `Fc1ccc(-n2c(Cc3ccccc3)nnc2SCc2nc(-c3ccc(Cl)cc3)no2)cc1` the fluorescence intensity was 25000 (active).
For `Cc1ccc2c(c1)N(CC(=O)NCCc1ccc(Cl)cc1)C(=O)c1cccnc1O2`, the fluorescence intensity was 5070 (inactive).
With `CCSc1nc(=S)n(CC)c(C)c1C(C)=O` the fluorescence intensity was 19400 (active).
For `CCOC(=O)c1c(C)[nH]c(C(=O)OCC(=O)N2CCCC2=O)c1C`, the fluorescence intensity was 6230 (inactive).
For `Brc1cc(Br)c(Oc2cc(Br)c(Br)cc2Br)cc1Br`, the fluorescence intensity was 5260 (inactive).
With `COc1cc(NC(=O)C2=CC(c3ccco3)=NS(=O)(=O)N2C)cc(OC)c1OC` the fluorescence intensity was 4170 (inactive).
With `COC(=O)C1=CN(C)C=C(C(=O)OC)C1c1ccc(Cl)cc1Cl` the fluorescence intensity was 3960 (inactive).
With `O=C(CN1CCN(c2ccc(F)cc2)CC1)Nc1cccc(C(F)(F)F)c1` the fluorescence intensity was 2100 (inactive).
With `Cc1nc(SC(C)C)[nH]c(=O)c1Cc1ccccc1` the fluorescence intensity was 23800 (active).
In the case of `COc1ccc(OC)c(CN2C(=O)CCC2(C)C(=O)NC2CCCCCC2)c1` (centres undefined), the fluorescence intensity is reported as 23000 (active).
For `Cc1ccc(Cn2c(C)c(C(=O)NCc3ccccc3C(F)(F)F)sc2=O)cc1`, the fluorescence intensity was 5600 (inactive).
In the case of `CCN(CC(=O)Nc1ccc(OC)cc1)C(=O)c1ccc(Cl)c(S(=O)(=O)N2CCCC2)c1`, the fluorescence intensity is reported as 3470 (inactive).
In the case of `O=C(CSc1nnc(Cn2cnc3ccccc32)o1)c1ccccc1`, the fluorescence intensity is reported as 4020 (inactive).
For `COc1ccc(CN2CN(C3CCCC3)CSC2=S)cc1`, the fluorescence intensity was 3230 (inactive).
With `CC1Cc2ccccc2N1C(=O)Cn1cnc2ccccc2c1=O` (centres undefined) the fluorescence intensity was 3200 (inactive).
With `CC(=O)NS(=O)(=O)c1ccccc1` the fluorescence intensity was 6630 (inactive).
In the case of `O=C(NCCCNC(=O)c1ccccc1Cl)c1cnccn1`, the fluorescence intensity is reported as 4420 (inactive).
For `COc1ccc(NC(=O)c2oc3ccc(S(=O)(=O)N4CCOCC4)cc3c2C)cc1`, the fluorescence intensity was 4190 (inactive).
In the case of `CCCNC(=O)CCc1c(C)nc2c(c(C)nn2-c2ccc(C)cc2)c1C`, the fluorescence intensity is reported as 3860 (inactive).
In the case of `O=C(/C=C/[C@H]1O[C@@H](n2cnc3c(NC(=O)c4ccccc4)ncnc32)[C@H](O)[C@@H]1O)NCc1ccccc1`, the fluorescence intensity is reported as 6020 (inactive).
With `Cn1cccc1Cc1nnc(SCC(=O)NCCc2ccccc2)n1-c1ccc(F)cc1` the fluorescence intensity was 5310 (inactive).
With `Cc1cccc(NC(=O)C2CCN(C(=O)NC3CCCCC3)CC2)c1` the fluorescence intensity was 3730 (inactive).
In the case of `CCOC(=O)N1CCC(NC(=O)CCc2ccccc2)CC1`, the fluorescence intensity is reported as 3630 (inactive).
With `Cc1ccc(NC(=O)CSc2nnc(-c3cnccn3)n2Cc2ccco2)cc1C` the fluorescence intensity was 3350 (inactive).
With `Cc1ccccc1N1CCN(S(=O)(=O)c2ccc3ccccc3c2)CC1` the fluorescence intensity was 4580 (inactive).
For `Nc1ccc(SCCN2C(=O)c3ccccc3C2=O)cc1`, the fluorescence intensity was 19900 (active).
In the case of `Cc1ccc(C)c(NC(=S)NNC(=S)Nc2ccc(C(C)C)cc2)c1`, the fluorescence intensity is reported as 3300 (inactive).
With `O=C(Nc1cccc(C(=O)N2CCCC2)c1)c1ccccc1` the fluorescence intensity was 23500 (active).
In the case of `COc1ccc(-n2c(=O)[nH]c3cc(C(=O)NCCc4ccc(OC)c(OC)c4)ccc3c2=O)c(OC)c1`, the fluorescence intensity is reported as 3790 (inactive).
For `O=C(CSc1nnc(COc2ccc(Cl)cc2)n1Cc1ccco1)N1CCNC1=O`, the fluorescence intensity was 5560 (inactive).
In the case of `C#CCOc1ccccc1/C=C1/C(=O)ON=C1C`, the fluorescence intensity is reported as 4290 (inactive).
For `COc1ccc(NC(=O)C2(C)Cc3c(-c4cccc(NC(C)=O)c4)ccnc3O2)cc1OC` (centres undefined), the fluorescence intensity was 3020 (inactive).
For `Nc1nnnn1/N=C/c1cccc(Br)c1`, the fluorescence intensity was 3440 (inactive).
In the case of `C=C(C)CNC(=S)Nc1ccc(S(=O)(=O)Nc2cnc3ccccc3n2)cc1`, the fluorescence intensity is reported as 4200 (inactive).
For `O=[N+]([O-])c1ccc(CN2CC(N3CCC(c4ccccc4)CC3)CS2(=O)=O)cc1` (centres undefined), the fluorescence intensity was 4360 (inactive).
In the case of `CC(C)(C)NS(=O)(=O)c1ccc(NC(=O)C2CCCO2)cc1` (centres undefined), the fluorescence intensity is reported as 3950 (inactive).
For `Cc1ccnc2nc(C(=O)Nc3nnc(-c4ccccc4)o3)nn12`, the fluorescence intensity was 4840 (inactive).
For `COCCOC(=O)c1sc(=S)n(CCOC)c1N`, the fluorescence intensity was 23500 (active).
For `CCCCCc1c(Cc2ccccc2)ncn1CCc1ccccc1OC`, the fluorescence intensity was 4640 (inactive).
With `CC(C)(C)OC(=O)N1CCN(C(=O)c2[nH]c(C(F)(F)F)nc2-c2ccccc2)CC1` the fluorescence intensity was 5720 (inactive).
For `CCOC(=O)C1=C(CN2CCc3ccccc32)NC(=O)NC1c1cc(C)ccc1C` (centres undefined), the fluorescence intensity was 23800 (active).
In the case of `NC(c1ccccc1)c1csc(NC(=O)Nc2cccc(C(F)(F)F)c2)n1` (centres undefined), the fluorescence intensity is reported as 3690 (inactive).
In the case of `COc1ccc(OC)c(C(O)c2ncc(-c3cccc(C(F)(F)F)c3)[nH]2)c1` (centres undefined), the fluorescence intensity is reported as 3890 (inactive).
With `COCc1cc(C)nc(SCC(=O)Nc2cccc(C)c2)c1C#N` the fluorescence intensity was 4220 (inactive).
For `COC(=O)c1cc(C)sc1NC(=O)CC1Nc2ccccc2NC1=O` (centres undefined), the fluorescence intensity was 4220 (inactive).
With `CN(C)S(=O)(=O)c1ccc(C(=O)NCCN=C2NS(=O)(=O)c3ccccc32)cc1` the fluorescence intensity was 3720 (inactive).
With `COCCn1c(SCC(=O)Nc2cc(Cl)ccc2OC)nc2c(c1=O)SC(C)C2` (centres undefined) the fluorescence intensity was 4110 (inactive).
For `CC(C)C(=O)N1c2ccccc2NC2=C(C(=O)CCC2)C1c1ccc(N(C)C)cc1` (centres undefined), the fluorescence intensity was 3590 (inactive).
With `CCOC(=O)c1nnn(-c2nc(OC)nc(N(C)C)n2)c1-c1ccccc1` the fluorescence intensity was 4860 (inactive).
For `Cc1ccc2c(O)c(Cc3ccccc3)c(=O)[nH]c2n1`, the fluorescence intensity was 3740 (inactive).
With `CCOC(=O)N1CCN(C(=S)Nc2ccc(C)cc2C)CC1` the fluorescence intensity was 2140 (inactive).
